Reference: PubChem BioAssay (NCI)
Compounds without any hit were thinned out: in the full panel of roughly 79,000, 15% have a hit. Calls of active or inactive are those of the source. Rule as the data show it: active = growth inhibition above about 70%; inactive = the rest.

Columns and labels:
[1] = NCI Yeast Anticancer Drug Screen. Data for the wt1 strain (AID 149);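 also: 0% = growth of vehicle-treated wt1 cultures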; conditions: S. cerevisiae wt1 strain (SPY 50644) growth inhibition, stronger effect = higher value
How it was run: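 Using yeast strain wt1, compound-induced growth inhibition was determined against vehicle-treated cultures.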

[2] = NCI Yeast Anticancer Drug Screen. Data for the rad50EPP+ strain (AID 151);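 also: 0% = growth of vehicle-treated control cultures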; conditions: S. cerevisiae rad50 mutant strain, stronger effect = higher value
How it was run: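 rad50EPP+ yeast treated with test compounds. Readout: growth vs vehicle control.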

[3] = NCI Yeast Anticancer Drug Screen. Data for the mgt1 strain (AID 153); conditions: S. cerevisiae mgt1 mutant growth inhibition, stronger effect = higher value
How it was run: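 Growth inhibition relative to vehicle controls was scored for the mgt1 yeast strain after compound exposure.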

[4] = NCI Yeast Anticancer Drug Screen. Data for the rad50 strain (AID 155);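 also: 0% = growth of vehicle-only cultures of the same strain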; conditions: S. cerevisiae rad50 strain growth inhibition, stronger effect = higher value
How it was run: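 Relative growth inhibition (compound vs vehicle) was measured in yeast with a defined repair-gene alteration.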

[5] = NCI Yeast Anticancer Drug Screen. Data for the mec2-1 strain (AID 157); conditions: S. cerevisiae mec2-1 strain, stronger effect = higher value
How it was run: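 Growth inhibition is read against vehicle-treated controls after compound exposure of the mec2-1 yeast strain, which is defective in DNA damage repair or cell cycle control.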

[6] = NCI Yeast Anticancer Drug Screen. Data for the rad14 strain (AID 159);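 also: 0% = growth of vehicle-treated control cultures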; conditions: S. cerevisiae rad14 strain growth inhibition, stronger effect = higher value
How it was run: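 Screen for anticancer potential: a yeast strain altered in DNA damage repair is grown with compound, and reduced growth is quantified against vehicle controls.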

[7] = NCI Yeast Anticancer Drug Screen. Data for the sgs1 mgt1 strain (AID 161);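 also: 0% = growth of cultures given vehicle only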; conditions: S. cerevisiae sgs1 mgt1 strain, stronger effect = higher value
How it was run: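 Percent growth inhibition was derived by comparing compound-exposed mutant yeast with vehicle-exposed cultures. The strain carries alterations in DNA damage repair.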

[8] = NCI Yeast Anticancer Drug Screen. Data for the CLN2oe strain (AID 163);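 also: 0% = growth of vehicle-only control cultures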; conditions: S. cerevisiae CLN2oe strain, stronger effect = higher value
How it was run: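 Compound-treated yeast; growth vs vehicle ctrl = % inhibition. Genetically altered strain (cell-cycle control).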

[9] = NCI Yeast Anticancer Drug Screen. Data for the cln2 rad14 strain (AID 165);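 also: 0% = growth equal to vehicle treated cultures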; conditions: S. cerevisiae cln2 rad14 strain, stronger effect = higher value
How it was run: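 Growth inhibition, relative to vehicle-treated controls, is the read-out. The test organism is a yeast strain with defined genetic alterations, cln2 rad14.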

[10] = NCI Yeast Anticancer Drug Screen. Data for the bub3 strain (AID 167); conditions: S. cerevisiae bub3 mutant strain, stronger effect = higher value
How it was run: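 Screening used yeast with an engineered genetic alteration affecting cell cycle control. Compound-exposed cultures were compared with vehicle cultures, and reduced growth was taken as inhibition.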

[11] = NCI Yeast Anticancer Drug Screen. Data for the wt2 strain (AID 169);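 also: 0% = growth of vehicle-treated yeast cultures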; conditions: S. cerevisiae wt2 strain growth inhibition, stronger effect = higher value
How it was run: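 Compound exposure of yeast; growth compared with vehicle controls; inhibition reported.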

[12] = NCI Yeast Anticancer Drug Screen. Data for the sgs1 strain (AID 173);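 also: 0% = growth of vehicle-only control cultures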; conditions: S. cerevisiae sgs1 mutant, stronger effect = higher value
How it was run: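 Compounds applied to genetically altered yeast; growth compared with vehicle-treated cultures to give % inhibition.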

[13] = NCI Yeast Anticancer Drug Screen. Data for the mlh1 rad18 strain (AID 175); conditions: S. cerevisiae mlh1 rad18 strain growth inhibition, stronger effect = higher value
How it was run: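 Cells of a genetically altered yeast strain, deficient in DNA damage repair, were treated with compound. Their growth was then compared with that of vehicle-treated cultures to give inhibition.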

[14] = NCI Yeast Anticancer Drug Screen. Data for the rad52 strain (AID 147);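 also: 0% = growth of vehicle-treated control cultures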; conditions: S. cerevisiae rad52 mutant growth inhibition, stronger effect = higher value
How it was run: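 DNA repair-defective yeast; compound exposure; growth scored against vehicle controls.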

[15] = NCI Yeast Anticancer Drug Screen. Data for the mlh1 strain (AID 171);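 also: 0% = growth of vehicle-treated control cultures of the same strain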; conditions: S. cerevisiae mlh1 strain growth inhibition, stronger effect = higher value
How it was run: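 Compounds are applied to a genetically altered yeast strain, and its growth is compared with that of vehicle-treated cultures to give percent inhibition.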

[16] = NCI Yeast Anticancer Drug Screen. Data for the rad18 strain (AID 177); conditions: S. cerevisiae rad18 mutant growth inhibition, stronger effect = higher value
How it was run: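 Compounds are applied to a repair-deficient yeast strain, and growth is compared with that of vehicle-treated cultures to give percent inhibition.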

[17] = at 5.0 µM (retest, dose inferred, filed as 0.5)
[18] = at 50.0 µM (retest, dose inferred, filed as 5.0)

Measured: growth inhibition

CCN(CC)CC(=O)c1ccc2cc(Cl)c3ccccc3c2c1
inactive: [1]; at 1.2 µM 6% | [1]; at 3.7 µM 17% | [2]; at 1.2 µM 68% | [3]; at 1.2 µM 0% | [3]; at 3.7 µM 13% | [4]; at 1.2 µM 9% | [4]; at 3.7 µM 18% | [4]; [17] 26% | [5]; at 1.2 µM 12% | [5]; at 3.7 µM 24% | [5]; [17] 26% | [6]; at 1.2 µM 6% | [6]; at 3.7 µM 13% | [7]; [17] 42% | [8]; at 1.2 µM 8% | [8]; at 3.7 µM 11% | [9]; [17] 6% | [10]; at 1.2 µM -4% | [10]; at 3.7 µM 3% | [10]; [17] 10% | [11]; at 1.2 µM 7% | [11]; at 3.7 µM 24% | [12]; at 1.2 µM 25% | [12]; at 3.7 µM 53% | [13]; [17] 48%
active: [1]; at 11.0 µM 99% | [1]; at 33.0 µM 98% | [1]; at 100.0 µM 98% | [2]; at 3.7 µM 85% | [2]; at 11.0 µM 98% | [2]; at 33.0 µM 98% | [2]; at 100.0 µM 98% | [3]; at 11.0 µM 99% | [3]; at 33.0 µM 99% | [3]; at 100.0 µM 99% | [4]; at 11.0 µM 98% | [4]; at 33.0 µM 98% | [4]; [18] 98% | [4]; at 50.0 µM 99% | [4]; at 100.0 µM 98% | [5]; at 11.0 µM 99% | [5]; at 33.0 µM 99% | [5]; [18] 99% | [5]; at 50.0 µM 99.2% | [5]; at 100.0 µM 99% | [6]; at 11.0 µM 99% | [6]; at 33.0 µM 99% | [6]; at 100.0 µM 99% | [7]; [18] 99% | [7]; at 50.0 µM 99.2% | [8]; at 11.0 µM 99% | [8]; at 33.0 µM 98% | [8]; at 100.0 µM 99% | [9]; [18] 99% | [9]; at 50.0 µM 99.2% | [10]; at 11.0 µM 98% | [10]; at 33.0 µM 98% | [10]; [18] 98% | [10]; at 50.0 µM 99.2% | [10]; at 100.0 µM 98% | [11]; at 11.0 µM 99% | [11]; at 33.0 µM 98% | [11]; at 100.0 µM 98% | [12]; at 11.0 µM 99% | [12]; at 33.0 µM 98% | [12]; at 100.0 µM 98% | [13]; [18] 98% | [13]; at 50.0 µM 99.2%

O=C1/C(=C/c2ccc(Cl)c(Cl)c2)CNC/C1=C\c1ccc(Cl)c(Cl)c1
active: [14]; at 33.0 µM 76% | [14]; at 100.0 µM 93% | [3]; at 100.0 µM 94% | [5]; at 33.0 µM 74% | [5]; [18] 74% | [5]; at 50.0 µM 89.8% | [5]; at 100.0 µM 93% | [6]; at 100.0 µM 92% | [7]; at 50.0 µM 89.6% | [8]; at 100.0 µM 79% | [9]; at 50.0 µM 90.4% | [10]; [18] 82% | [10]; at 50.0 µM 91.8% | [10]; at 100.0 µM 92% | [11]; at 33.0 µM 96% | [11]; at 100.0 µM 97% | [15]; at 100.0 µM 94% | [12]; at 33.0 µM 78% | [12]; at 100.0 µM 94% | [13]; [18] 86% | [13]; at 50.0 µM 90.3% | [16]; at 100.0 µM 94%
inactive: [14]; at 1.2 µM 22% | [14]; at 3.7 µM 22% | [14]; at 11.0 µM 27% | [2]; at 1.2 µM 14% | [2]; at 3.7 µM 27% | [2]; at 11.0 µM 19% | [2]; at 33.0 µM 32% | [2]; at 100.0 µM 32% | [3]; at 1.2 µM 5% | [3]; at 3.7 µM 13% | [3]; at 11.0 µM 35% | [3]; at 33.0 µM 69% | [5]; at 1.2 µM 25% | [5]; at 3.7 µM 23% | [5]; [17] -9% | [5]; at 11.0 µM 41% | [6]; at 1.2 µM 7% | [6]; at 3.7 µM 8% | [6]; at 11.0 µM 20% | [6]; at 33.0 µM 52% | [7]; [17] 27% | [7]; [18] 66% | [8]; at 1.2 µM 15% | [8]; at 3.7 µM 7% | [8]; at 11.0 µM 29% | [8]; at 33.0 µM 48% | [9]; [17] 10% | [9]; [18] 42% | [10]; at 1.2 µM -8% | [10]; at 3.7 µM -9% | [10]; [17] 20% | [10]; at 11.0 µM 13% | [10]; at 33.0 µM 69% | [11]; at 1.2 µM 1% | [11]; at 3.7 µM 0% | [11]; at 11.0 µM -12% | [15]; at 1.2 µM 5% | [15]; at 3.7 µM 13% | [15]; at 11.0 µM 35% | [15]; at 33.0 µM 69% | [12]; at 1.2 µM 29% | [12]; at 3.7 µM 33% | [12]; at 11.0 µM 49% | [13]; [17] 6% | [16]; at 1.2 µM 25% | [16]; at 3.7 µM 16% | [16]; at 11.0 µM 33% | [16]; at 33.0 µM 64%
